Source: PubChem BioAssay (NCATS)
Records with an inconclusive call do not appear. A call without a number means that no potency is given here. The source made the active and inactive calls. Calls follow the shape of the dose curve; as a rule, active = well fitted curve in the direction sought with a large enough effect; inconclusive = small, poorly fitted or top-dose-only effect, or another doubt; inactive = no such curve, though single readings can be large; an effect the other way counts as inactive or inconclusive.

How the values were obtained:
[1] = qHTS of pediatric cancer cell lines to identify multiple opportunities for drug repurposing: Primary screen for Rh41 cells (AID 1347108); also: nearly all actives have a fitted effect of over 70% in size; also: potency is read from the fitted curve at half-maximal effect
Procedure, shortened: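 Viability was measured as metabolically active cells after 48 hours of treatment, read by CellTiter-Glo luminescence. Compounds were tested at multiple final concentrations, giving concentration-response curves.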

[2] = qHTS of pediatric cancer cell lines to identify multiple opportunities for drug repurposing: Confirmatory screen for NB1643 cells (AID 1347109); also: nearly all actives have a fitted effect of over 45% in size
Procedure, shortened: (§1)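 Viability after 48 h compound treatment at 37C, 500-1,000 cells/well, read as ATP luminescence with CellTiter-Glo. Primary screens used 11-point (MIPE, 0.78 nM-46 µM) or 8-point (NPC, 0.59 nM-46 µM) final concentrations; follow-up screens used 11-point dilutions.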

[3] = qHTS of pediatric cancer cell lines to identify multiple opportunities for drug repurposing: Confirmatory screen for A673 cells (AID 1347110); also: potency is read from the fitted curve at half-maximal effect; nearly all actives have a fitted effect of over 65% in size
Procedure, shortened: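 Forty-eight-hour viability assay. Follow-up compounds ran at 11-point dilutions; positive control bortezomib at 2.3 uM final, neutral control DMSO.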

[4] = qHTS of pediatric cancer cell lines to identify multiple opportunities for drug repurposing: Confirmatory screen for SK-N-MC cells (AID 1347111);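 also: potency is read from the fitted curve at half-maximal effect; cells exposed to compound for 48 h before the readout; nearly all actives have a fitted effect of over 70% in size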
Procedure, shortened: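 SK-N-MC cells at 500-1,000 cells/well in growth media were pre-incubated 5 h, then exposed to compounds at 11-point dilutions for 48 h at 37 degrees C, 5% CO2. Viability was read as CellTiter-Glo luminescence.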

[5] = qHTS of pediatric cancer cell lines to identify multiple opportunities for drug repurposing: Confirmatory screen for BT-12 cells (AID 1347112); also: nearly all actives have a fitted effect of over 55% in size
Procedure, shortened: as §1

[6] = qHTS of pediatric cancer cell lines to identify multiple opportunities for drug repurposing: Confirmatory screen for LAN-5 cells (AID 1347113); also: nearly all actives have a fitted effect of over 65% in size
Procedure, shortened: as §1

[7] = qHTS of pediatric cancer cell lines to identify multiple opportunities for drug repurposing: Confirmatory screen for DAOY cells (AID 1347114); also: nearly all actives have a fitted effect of over 65% in size
Procedure, shortened: (§2)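 Viability measured as metabolically active cells via CellTiter-Glo luminescence following 48 hours of compound exposure, 11-point dilutions in confirmatory testing. 500-1,000 cells/well plated 5 hours before dosing; controls were DMSO and 2.3 µM bortezomib.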

[8] = qHTS of pediatric cancer cell lines to identify multiple opportunities for drug repurposing: Confirmatory screen for NB-EBc1 cells (AID 1347115); also: nearly all actives have a fitted effect of over 45% in size; also: potency is read from the fitted curve at half-maximal effect
Procedure, shortened: as §1

[9] = qHTS of pediatric cancer cell lines to identify multiple opportunities for drug repurposing: Confirmatory screen for SJ-GBM2 cells (AID 1347116); also: nearly all actives have a fitted effect of over 60% in size
Procedure, shortened: as §2

Structure (SMILES): NC(=O)c1ncn([C@@H]2O[C@H](CO)[C@@H](O)[C@H]2O)c1N
- Potency [1]: inactive

Structure (SMILES): CC(=O)NC(Cc1ccccc1)C(=O)O (centres undefined)
- Potency [1]: inactive

Structure (SMILES): CC[C@H]1CN2CCc3cc(OC)c(OC)cc3[C@@H]2C[C@@H]1C[C@H]1NCCc2cc(OC)c(OC)cc21
- Potency [1]: 3.76 µM (active)

Structure (SMILES): Cc1cc(C(C#N)c2ccc(Cl)cc2)c(Cl)cc1NC(=O)c1cc(I)cc(I)c1O (centres undefined)
- Potency [1]: inactive

Structure (SMILES): O=C(O)c1ccccn1
- Potency [1]: inactive

Structure (SMILES): CN(C)CCCN1c2ccccc2CCc2ccccc21
- Potency [1]: inactive

Structure (SMILES): CC(=O)c1ccc2c(c1)N(CCCN(C)C)c1ccccc1S2
- Potency [1]: inactive

Structure (SMILES): CC(C)(C)C(=O)NCCCC(=O)O
- Potency [1]: inactive

Structure (SMILES): O=C1OC(OC(=O)c2cccnc2Nc2cccc(C(F)(F)F)c2)c2ccccc21 (centres undefined)
- Potency [1]: inactive

Structure (SMILES): NS(=O)(=O)c1cc2c(cc1Cl)NC(CSCc1ccccc1)=NS2(=O)=O
- Potency [1]: inactive

Structure (SMILES): O=Cc1ccccc1C=O
- Potency [1]: inactive

Structure (SMILES): Cc1ccc2nc(N)[nH]c(=O)c2c1Sc1ccncc1
- Potency [2]: inactive
- Potency [3]: 0.465 µM (active)
- Potency [4]: 2.08 µM (active)
- Potency [5]: inactive
- Potency [6]: inactive
- outcome [7]: inactive
- Potency [8]: 11.7 µM (active)
- Potency [9]: inactive

Structure (SMILES): CC(=O)Oc1ccc(C2(c3ccc(OC(C)=O)cc3)C(=O)Nc3ccccc32)cc1
- Potency [1]: inactive

Structure (SMILES): COC(=O)[C@H]1[C@H]2C[C@@H]3c4[nH]c5cc(OC)ccc5c4CCN3C[C@H]2C[C@@H](OC(=O)COc2ccc(OC)cc2)[C@@H]1OC
- Potency [1]: inactive

Structure (SMILES): C[C@@H]1CCN(C(=O)[C@H](CCCN=C(N)N)NS(=O)(=O)c2cccc3c2NC[C@H](C)C3)[C@@H](C(=O)O)C1
- Potency [1]: inactive

Structure (SMILES): CCN(CC)C(=O)Nc1ccc(OCC(O)CNC(C)(C)C)c(C(C)=O)c1 (centres undefined)
- Potency [1]: inactive

Structure (SMILES): CCOC(CN1CCN(CC(C)C(=O)c2ccccc2)CC1)c1ccccc1 (centres undefined)
- Potency [1]: inactive

Structure (SMILES): O=C1NC(=O)[C@@]2(CCOc3ccc(F)cc32)N1
- Potency [1]: inactive

Structure (SMILES): CCCCCCCCCCCCCCCC(=O)NCCO
- Potency [1]: inactive

Structure (SMILES): CCN(CC)CCNC(=O)c1c(C)[nH]c(/C=C2\C(=O)Nc3ccc(F)cc32)c1C
- Potency [1]: 21.1 µM (active)

Structure (SMILES): Cn1c(=O)c2c(ncn2CC2OCCO2)n(C)c1=O
- Potency [1]: inactive

Structure (SMILES): NC(=O)NNc1ccccc1
- Potency [1]: inactive

Structure (SMILES): CC(CN(C)C)CN1c2ccccc2CCc2ccccc21 (centres undefined)
- Potency [1]: inactive

Structure (SMILES): NC(CSCC(=O)O)C(=O)O (centres undefined)
- Potency [1]: inactive

Structure (SMILES): CC(=O)OCC(=O)[C@@]1(O)CC[C@H]2[C@@H]3CCC4=CC(=O)CC[C@]4(C)[C@H]3C(=O)C[C@@]21C
- Potency [1]: inactive

Structure (SMILES): CN1CCCCC1CCN1c2ccccc2Sc2ccc(S(C)=O)cc21 (centres undefined)
- Potency [1]: inactive

Structure (SMILES): CN(C)CCOC(C)(c1ccccc1)c1ccccn1 (centres undefined)
- Potency [1]: inactive

Structure (SMILES): C[C@]12CC[C@@H]3c4ccc(O)cc4CC[C@H]3[C@@H]1CCC2=O
- Potency [1]: inactive

Structure (SMILES): O=c1cc[nH]c(=S)[nH]1
- Potency [2]: inactive
- Potency [3]: 9.27 µM (active)
- Potency [4]: 2.93 µM (active)
- Potency [5]: inactive
- outcome [7]: inactive
- Potency [8]: inactive
- Potency [9]: inactive

Structure (SMILES): Nc1ccc(S(=O)(=O)Nc2ccccc2)cc1
- Potency [1]: inactive

Structure (SMILES): O=S(=O)(O)NC1CCCCC1
- Potency [1]: inactive
